From PubChem BioAssay
Compounds with a hit are over-represented: about 18% of the library has one in this group of screens.
IL1B secr inh – qHTS for Inhibitors of Inflammasome Signaling: IL-1-beta AlphaLISA Primary Screen; actives 4.7% (n = 360,000); THP-1 LPS/ATP IL-1B secretion, AlphaLISA, 16 h; active compounds read low; activity change, % at 57.5 µM; AID 743279, 2014; in the data active = activity change below about -50%; inconclusive = mostly about -30% to -49%
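THP-1 cells pretreated 1 hr with compounds (up to 57.5 uM final), then stimulated with LPS (250 ng/mL final) plus ATP (1.25 mM final); secreted IL-1B measured by AlphaLISA after 16 hr, decreased signal indicating inhibition.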
LDHA block – qHTS assay for inhibitors of human lactate dehydrogenase; purified LDHA, NADH/diaphorase-resazurin fluorescence; active compounds read low; L-lactate dehydrogenase A chain (Homo sapiens), P00338; activity change, % (values are at about 110 or 230 µM); AID 1347041, 2019; actives 0.15% (n = 480,000); in the data active = activity change below about -30%; inconclusive = mostly about -25% to -30%;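 note: plate controls were DMSO wells for no effect and wells without enzyme for full effect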
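Remaining NADH was detected by diaphorase (0.133 mg/mL) converting 37 µM resazurin to fluorescent resorufin, read at 0 and 20 minutes. The preceding 5-minute room-temperature reaction used 2 nM LDHA, 0.2 mM sodium pyruvate and 0.06 mM NADH at pH 7.4.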
RORg inh – qHTS for inhibitors of ROR gamma transcriptional activity | Drosophila S2 Gal4-RORgamma UAS-luciferase reporter, 20 h | Potency, µM (doses to about 53.6 µM), inactives show at the highest dose activity change, negative = inhibition, most hits filed as inhibitors | actives 5.4% (n = 310,000) | AID 2551, 2010; note: potency is the fitted concentration of half-maximal effect; nearly all actives have a fitted effect of over 60% in size
Target sequence (P51450 whole entry, looked up, the tested form may be a part): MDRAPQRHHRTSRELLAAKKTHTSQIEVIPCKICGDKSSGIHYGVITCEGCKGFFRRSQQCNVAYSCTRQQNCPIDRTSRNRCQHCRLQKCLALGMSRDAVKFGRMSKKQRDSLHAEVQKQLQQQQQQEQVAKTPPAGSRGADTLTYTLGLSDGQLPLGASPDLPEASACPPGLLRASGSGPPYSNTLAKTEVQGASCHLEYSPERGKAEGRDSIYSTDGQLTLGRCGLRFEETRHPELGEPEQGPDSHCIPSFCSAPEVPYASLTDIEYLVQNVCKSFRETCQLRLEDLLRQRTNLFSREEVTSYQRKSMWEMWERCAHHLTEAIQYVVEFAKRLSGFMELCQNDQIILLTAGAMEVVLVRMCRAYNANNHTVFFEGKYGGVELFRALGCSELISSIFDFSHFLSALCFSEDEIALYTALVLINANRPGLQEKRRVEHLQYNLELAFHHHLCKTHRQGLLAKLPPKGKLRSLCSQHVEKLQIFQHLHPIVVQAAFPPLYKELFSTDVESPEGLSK
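Compounds are pin-transferred onto Drosophila Schneider cells expressing a copper-inducible Gal4–ROR gamma transactivation domain fusion. After 1 hr, copper sulfate is added to 700 uM final; luciferase is read 20 hr later.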
TDP1 cell CPT – qHTS for Inhibitors of human tyrosyl-DNA phosphodiesterase 1 (TDP1): qHTS in cells in presence of CPT | chicken DT40 Tdp1-/-;hTDP1 cells + 20 nM CPT, ATP luminescence, 48 h | Potency, µM (doses to about 46.2 µM), inactives show at the highest dose activity change, negative = growth inhibition, usual class: inhibitors | actives 12% (n = 420,000); note: potency is the fitted concentration of half-maximal effect; nearly all actives have a fitted effect of over 55% in size
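Chicken DT40 Tdp1-/- cells complemented with human TDP1, 400 cells/well, exposed to compounds plus 20 nM camptothecin for at least 48 h at 37 C; viability read as ATP content by CellTiter-Glo luminescence.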
TDP1 cell noCPT – qHTS for Inhibitors of human tyrosyl-DNA phosphodiesterase 1 (TDP1): qHTS in cells in absence of CPT | DT40 Tdp1-/- hTDP1 cells, no CPT, ATP luminescence, 48 h | Potency, µM (top dose mostly 46.2 µM), inactives show at the top dose activity change, negative = growth inhibition, actives largely listed as inhibitors | actives 15% (n = 420,000); note: potency is the fitted concentration of half-maximal effect; nearly all actives have a fitted effect of over 55% in size
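Stably hTDP1-transfected Tdp1-null chicken DT40 cells were treated with library compounds minus camptothecin and grown for at least 48 hr at 37 °C, after which cellular ATP was quantified by luminescence.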
Gal4-VP16 FLuc – VP16 counterscreen qHTS for inhibitors of ROR gamma transcriptional activity; Drosophila S2 Gal4-VP16 UAS-luciferase, luminescence, 20 h; actives 3.5% (n = 310,000); Potency, µM (top dose mostly 53.6 µM), inactives show top-dose activity, negative = inhibition, most hits filed as inhibitors; AID 2546, 2010;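 note: Gal4-VP16 expression switched on by copper sulfate through the metallothionein promoter; potency is the fitted concentration of half-maximal effect; nearly all actives have a fitted effect of over 50% in size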
* hit, by the source's call. Unless noted, calls come from the whole dose curve; as a rule, active = well fitted curve in the direction sought with a large enough effect; inconclusive = small, poorly fitted or top-dose-only effect, or another doubt; inactive = no such curve, though single readings can be large; an effect the other way counts as inactive or inconclusive. Unless noted, % is set by controls: 0 for no effect and ±100 for the full control effect.

Results for CCNc1nc2c(c(=O)n(C)c(=O)n2C)n1CCCc1ccccc1 ?
IL1B secr inh: -9.0; LDHA block: -6.2; RORg inh: inconclusive; TDP1 cell CPT: 11.6µM*; TDP1 cell noCPT: 5.8µM*; Gal4-VP16 FLuc: 11.2µM*

How did CC(C)Cc1nc2oc3c(Cl)ncnc3c2c2c1CCCC2 do in these assays?
IL1B secr inh: -9.2; LDHA block: -3.6; RORg inh: -27.9%; TDP1 cell CPT: inconclusive; TDP1 cell noCPT: inconclusive; Gal4-VP16 FLuc: -27.6%

Results for Cc1ccc(S(=O)(=O)Nc2cccc3ncccc23)s1 ?
IL1B secr inh: -112.3*; LDHA block: 13.8; RORg inh: 0.282µM*; TDP1 cell CPT: 0.92µM*; TDP1 cell noCPT: 1.03µM*; Gal4-VP16 FLuc: 0.562µM*

Results for CCc1nnc(NC(=O)CCc2ncc(-c3ccccc3)o2)s1 ?
LDHA block: 0.3

Results for CCOC(=O)Cc1csc(NC(=S)NC(=O)c2ccccc2)n1 ?
IL1B secr inh: 19.6; LDHA block: 3.6; RORg inh: inconclusive; TDP1 cell CPT: inconclusive; TDP1 cell noCPT: -2.2%; Gal4-VP16 FLuc: -93.6%

What do the screens show for `CC(NC(=O)c1ccccc1Br)c1nnc(SCC(=O)N2CCOCC2)n1C` (stereo unspecified)?
LDHA block: 1.6

Results for COc1cc(/C=C(/C#N)C(=O)C(C)(C)C)ccc1OCc1ccc(Cl)cc1 ?
LDHA block: 13.9

Results for O=C1CCCc2c1[nH]c1ccc(CN3CCCCC3)cc21 ?
IL1B secr inh: -51.8*; LDHA block: -6.9; RORg inh: -2.1%; TDP1 cell CPT: 16.4µM*; TDP1 cell noCPT: inconclusive; Gal4-VP16 FLuc: -2.3%

What do the screens show for `Cc1cc(C)n(-c2nnc(NCc3ccc(Cl)cc3)nn2)n1`?
IL1B secr inh: 20.3; LDHA block: 11.2; RORg inh: inconclusive; TDP1 cell CPT: -14.0%; TDP1 cell noCPT: inconclusive; Gal4-VP16 FLuc: 3.8%

What do the screens show for `Cc1ccc(NC(=O)CN2CCN(c3ccccn3)CC2)cc1S(=O)(=O)N(C)C`?
IL1B secr inh: 5.0; LDHA block: 0.8; RORg inh: 13.5%; TDP1 cell CPT: inconclusive; TDP1 cell noCPT: -16.1%; Gal4-VP16 FLuc: 2.8%

How did O=c1cc(-c2ccncc2)oc2ccccc12 do in these assays?
IL1B secr inh: -76.8*; LDHA block: 4.8; RORg inh: -16.1%; TDP1 cell CPT: -29.8%; TDP1 cell noCPT: inconclusive; Gal4-VP16 FLuc: -2.9%

What do the screens show for `COCc1cc(N2CCOCC2)nc(-c2ccccc2)n1`?
IL1B secr inh: inconclusive; LDHA block: -8.8; RORg inh: 9.8%; TDP1 cell CPT: 23.1µM*; TDP1 cell noCPT: inconclusive; Gal4-VP16 FLuc: 1.5%

What do the screens show for `Cc1cc2cc(NS(=O)(=O)c3cc(F)cc(F)c3)ccc2[nH]1`?
LDHA block: 9.3

What do the screens show for `O=C(CCc1ccccc1)Nc1nnc(-c2ccc3c(c2)OCCO3)o1`?
IL1B secr inh: 9.1; LDHA block: -2.7; RORg inh: 6.31µM*; TDP1 cell CPT: -29.2%; TDP1 cell noCPT: -28.2%; Gal4-VP16 FLuc: inconclusive

Results for O=S(=O)(c1cnc[nH]1)N1CCN(c2ccc(Cl)cc2)CC1 ?
IL1B secr inh: 2.0; LDHA block: -8.8; RORg inh: 10.3%; TDP1 cell CPT: 2.5%; TDP1 cell noCPT: 1.0%; Gal4-VP16 FLuc: 18.6%

How did CCOC(=O)c1sc(NC(=O)c2ccccc2F)c(C(N)=O)c1C do in these assays?
IL1B secr inh: 16.9; LDHA block: -4.6; RORg inh: 6.3%; TDP1 cell CPT: inconclusive; TDP1 cell noCPT: inconclusive; Gal4-VP16 FLuc: -14.6%
